According to PubChem BioAssay (Tox21):
Values joined by “and” are separate entries in the source; they are usually repeats but may differ in a detail not shown here. Equal values may be shown once. Inconclusive results are not listed. Entries that show only a call come without a potency. The source holds several records for some structures; these can differ, active in one and inactive in another. Active and inactive are the calls of the source. Unless noted, the call rests on the fitted dose curve; in most records, active means well fitted curve in the direction sought with a large enough effect in the repeat runs; inconclusive means weak or mixed curves; inactive means no such curve, though single readings can be large; an effect the other way counts as inactive or inconclusive.

What was measured:
[1] = qHTS assay for small molecule agonists of the p53 signaling pathway (AID 651631; calls by dose curve; further: nearly all actives have a fitted effect of over 15% in size; further: potency means the concentration at half of the fitted maximal effect)
Summary of the method: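 Agonist mode screen using a stably integrated beta-lactamase gene under p53 response elements in HCT-116 cells. Compound exposure lasts 16 h at 37 °C; fluorescence intensity is measured following 2 h FRET substrate loading.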

[2] = qHTS assay for small molecule agonists of the p53 signaling pathway - cell viability (AID 651633; calls by dose curve;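 further: p53RE-bla HCT reporter cells with a stable beta-lactamase p53 reporter; series mostly up to about 83 µM; nearly all actives have a fitted effect of over 30% in size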)
Summary of the method: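 p53RE-bla cells were treated with compound for 16 hours at 37 C. Cytotoxicity was then measured as CellTiter-Glo luminescence after 30 min at room temperature.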

[3] = qHTS assay for small molecules that induce genotoxicity in human embryonic kidney cells expressing luciferase-tagged ATAD5 - cell viability (AID 651634; calls by dose curve; further: nearly all actives have a fitted effect of over 25% in size; further: potency means the concentration at half of the fitted maximal effect)
Summary of the method: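 HEK293T cells carrying luciferase-tagged ATAD5, 2,000 cells/well, exposed to compound for 15.5 hr at 37C. Viability read as live-cell protease activity by CellTiter-Fluor fluorescence after 30 min at 37C.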

[4] = qHTS assay for small molecule disruptors of the mitochondrial membrane potential - cell viability (AID 720634; calls by dose curve; further: nearly all actives have a fitted effect of over 20% in size; further: potency means the concentration at half of the fitted maximal effect)
Summary of the method: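 HepG2 cells, 2,000 per well, attached overnight, then treated 1 hr at 37 C, 5% CO2. Viability read as ATP by CellTiter-Glo luminescence after 30 min at room temperature. Read in the same wells as the m-MPI membrane-potential dye assay.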

[5] = qHTS assay for small molecule disruptors of the mitochondrial membrane potential (AID 720635); further: potency means the concentration at half of the fitted maximal effect
Summary of the method: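 HepG2 cells exposed to compound 1 hr at 37C, then Mito-MPS dye 30 min. Ratio read of aggregate (540/590 nm) versus monomer (490/535 nm) fluorescence.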

[6] = qHTS assay to test for compound auto fluorescence at 590 nm (red) in HepG2 cells (AID 720674)
Summary of the method: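 Seeding: 2,000 HepG2 cells/well, MEM/10% FBS, overnight 37 C. Dosing: compound vs DMSO. Incubation: 1 hr, 37 C, 5% CO2. Read: fluorescence 540 ex/590 em, Rose Bengal sodium as red reference.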

[7] = qHTS assay to test for compound auto fluorescence at 535 nm (green) in HepG2 cells (AID 720675)
[8] = qHTS assay to test for compound auto fluorescence at 460 nm (blue) in HEK293 cells (AID 720678)
Summary of the method: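 HEK293 cells (2,000/well, medium with 10% dialyzed FBS) attached 4-5 hr, then exposed to compound overnight at 37C, 5% CO2. Blue fluorescence read at 405/460 nm, with triamterene as reference fluorophore.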

[9] = qHTS assay to test for compound auto fluorescence at 590 nm (red) in HEK293 cells (AID 720679)
Summary of the method: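 HEK293 cells (2,000/well, 10% dialyzed FBS) attached 4-5 hr, then dosed with compound or DMSO and incubated overnight at 37C, 5% CO2. Red fluorescence read at 540/590 nm, Rose Bengal sodium as reference fluorophore.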

[10] = qHTS assay to test for compound auto fluorescence at 535 nm (green) in HEK293 cells (AID 720680)
[11] = qHTS assay to test for compound auto fluorescence at 535 nm (green) in HEK293 cell free culture (AID 720682)
Summary of the method: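 No cells present: wells hold DMEM supplemented with 10% FBS, into which compound or vehicle is pinned. Green emission is then recorded (485 nm excitation, 535 nm emission) and scaled to fluorescein.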

[12] = qHTS assay to test for compound auto fluorescence at 590 nm (red) in HEK293 cell free culture (AID 720683)
Summary of the method: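 Cell-free wells of DMEM with 10% FBS received compound, and intrinsic fluorescence was read at excitation/emission 540/590 nm. Values expressed as equivalence to Rose Bengal sodium.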

[13] = qHTS assay to test for compound auto fluorescence at 590 nm (red) in HepG2 cell free culture (AID 720684)
Summary of the method: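 Compounds are added to culture medium (MEM, 10% FBS) lacking cells, then fluorescence is read at excitation 540 nm, emission 590 nm, with Rose Bengal sodium as the equivalency standard.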

[14] = qHTS assay to test for compound auto fluorescence at 460 nm (blue) in HepG2 cell free culture (AID 720685)
Summary of the method: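 Compound (23 nL) or DMSO pinned into cell-free MEM with 10% FBS; blue fluorescence read at 405/460 nm excitation/emission, expressed as auto-fluorescence equivalency to triamterene.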

[15] = qHTS assay to test for compound auto fluorescence at 535 nm (green) in HepG2 cell free culture (AID 720686)
[16] = biological target: Glucocorticoid receptor (Homo sapiens) (UniProt P04150); experiment: qHTS assay to identify small molecule agonists of the glucocorticoid receptor (GR) signaling pathway (AID 720691; active means well fitted activation curve with a large enough effect in the signal ratio in the repeat runs, not every such curve was filed as active; the % refers to the signal ratio)
Summary of the method: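 GR-bla HeLa cells carrying a GRE-driven beta-lactamase reporter, exposed to compounds for 18 h at 37 C. Reporter activation read as fluorescence after 2 h with LiveBLAzer B/G FRET substrate at room temperature.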

[17] = biological target: Glucocorticoid receptor (Homo sapiens) (UniProt P04150); experiment: qHTS assay to identify small molecule antagonists of the glucocorticoid receptor (GR) signaling pathway (AID 720692; active means well fitted inhibition curve with a large enough effect in the signal ratio in the repeat runs, not every such curve was filed as active; the % refers to the signal ratio)
Summary of the method: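 GR-bla HeLa cells carrying a GRE-driven beta-lactamase reporter received compound after 4 h plating, then dexamethasone (5 nM final). After 18 h at 37C, the FRET substrate was loaded for 2 h at room temperature and fluorescence read.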

[18] = qHTS assay to test for compound auto fluorescence at 460 nm (blue) in HepG2 cells (AID 720687)
Summary of the method: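 HepG2 cells in MEM with 10% FBS, attached overnight at 37 C, were exposed to compound or DMSO for 1 hr at 37 C, 5% CO2. Blue fluorescence was read at 405/460 nm, with triamterene as reference fluorophore.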

[19] = qHTS assay to test for compound auto fluorescence at 460 nm (blue) in HEK293 cell free culture (AID 720681)
Summary of the method: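 Compounds were added to cell-free DMEM with 10% FBS and fluorescence read directly. The blue channel used 405 nm excitation and 460 nm emission, with triamterene as the reference fluorophore.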

[20] = qHTS assay for small molecules that induce genotoxicity in human embryonic kidney cells expressing luciferase-tagged ATAD5 (AID 651632); further: nearly all actives have a fitted effect of over 15% in size
Summary of the method: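 HEK293T cells carrying luciferase-tagged ATAD5 were given compound or DMSO vehicle and incubated 16 hr at 37C, 5% CO2. Luciferase activity was read after 30 min at room temperature with Amplite; a rise signals genotoxic stress.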

Glucocorticoid receptor (Homo sapiens), sequence (P04150 whole entry, looked up): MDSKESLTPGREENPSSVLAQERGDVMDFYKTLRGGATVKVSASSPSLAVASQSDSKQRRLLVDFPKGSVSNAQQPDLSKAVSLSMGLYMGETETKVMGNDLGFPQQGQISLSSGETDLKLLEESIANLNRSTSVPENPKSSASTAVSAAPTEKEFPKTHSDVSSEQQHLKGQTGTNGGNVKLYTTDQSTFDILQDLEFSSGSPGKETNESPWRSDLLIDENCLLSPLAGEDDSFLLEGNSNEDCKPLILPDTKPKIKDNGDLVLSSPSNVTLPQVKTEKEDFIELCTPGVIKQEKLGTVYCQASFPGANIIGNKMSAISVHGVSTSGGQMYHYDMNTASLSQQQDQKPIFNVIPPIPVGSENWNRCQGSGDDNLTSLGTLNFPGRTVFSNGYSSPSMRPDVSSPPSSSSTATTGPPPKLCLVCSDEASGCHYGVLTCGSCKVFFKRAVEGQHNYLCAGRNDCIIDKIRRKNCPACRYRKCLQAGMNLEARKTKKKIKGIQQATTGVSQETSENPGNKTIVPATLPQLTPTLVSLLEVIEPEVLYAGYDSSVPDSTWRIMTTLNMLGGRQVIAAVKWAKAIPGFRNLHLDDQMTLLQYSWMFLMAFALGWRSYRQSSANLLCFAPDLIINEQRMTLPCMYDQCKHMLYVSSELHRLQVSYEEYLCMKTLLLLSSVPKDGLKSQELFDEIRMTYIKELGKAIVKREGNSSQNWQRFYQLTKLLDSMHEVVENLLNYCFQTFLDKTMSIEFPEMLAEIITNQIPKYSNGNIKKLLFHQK

| Structure (SMILES) | Potency [1] | Potency [2] | Potency [3] | Potency [4] | Potency [5] | outcome [6] | outcome [7] | outcome [8] | outcome [9] | outcome [10] | outcome [11] | outcome [12] | outcome [13] | outcome [14] | outcome [15] | Potency [16] | Potency [17] | outcome [18] | outcome [19] | Potency [20] |
| --- | --- | --- | --- | --- | --- | --- | --- | --- | --- | --- | --- | --- | --- | --- | --- | --- | --- | --- | --- | --- |
| O=C(NCNC(=O)NC1C(=O)NC(=O)N1CO)NC1C(=O)NC(=O)N1CO (configuration not stated) | inactive | inactive | inactive | inactive | inactive | inactive | inactive | inactive | inactive | inactive | inactive | inactive | inactive | inactive | inactive | inactive | inactive | – | – | – |
| CN[C@@H](C)[C@H](O)c1ccccc1 | inactive | inactive | – | inactive | inactive | inactive | inactive | inactive | inactive | inactive | inactive | inactive | – | – | inactive | inactive | inactive | – | – | – |
| CC(C)(C)OOC(C)(C)CCC(C)(C)OOC(C)(C)C | inactive | inactive | – | inactive | inactive | inactive | inactive | inactive | inactive | inactive | inactive | inactive | inactive | – | inactive | inactive | inactive | inactive | – | – |
| C=CC(C)(CCC=C(C)C)OC(=O)c1ccccc1N (configuration not stated) | inactive | – | – | inactive | – | inactive | inactive | inactive | inactive | inactive | inactive | inactive | inactive | – | – | inactive | – | inactive | inactive | – |
| CN1CC[C@]23c4c5ccc(O)c4O[C@H]2[C@@H](O)CC[C@H]3[C@H]1C5 | inactive | – | – | inactive | inactive | inactive | inactive | inactive | inactive | inactive | inactive | inactive | inactive | – | inactive | inactive | inactive | inactive | – | inactive |
| C[C@@H]1C[C@@H]([C@H](O)CC2CC(=O)NC(=O)C2)C(=O)[C@@H](C)C1 | 11.9 µM (active) and inactive | inactive | 1.33 µM (active) and 271 nM (active) | inactive | – | inactive | inactive | – | inactive | inactive | inactive | inactive | inactive | inactive | inactive | – | – | – | inactive | – |
| CCCCNC(=O)OCC#CI | 68.6 µM (active) | – | – | 8.59 µM (active) and 27.3 µM (active) | 4.31 µM (active) and 6.86 µM (active) | inactive | inactive | inactive | inactive | inactive | inactive | inactive | – | inactive | inactive | – | – | inactive | inactive | inactive |
| CCSCc1ccccc1OC(=O)NC | inactive | – | inactive | inactive | – | inactive | inactive | inactive | inactive | inactive | inactive | inactive | inactive | inactive | inactive | inactive | – | – | – | inactive |
| C[N+](C)(C)CC1CO1 (configuration not stated) | inactive | inactive | inactive | inactive | inactive | inactive | inactive | inactive | inactive | inactive | inactive | inactive | inactive | inactive | inactive | – | – | inactive | inactive | – |
